Source: PubChem BioAssay (Tox21)
Values joined by “and” are separate entries in the source; they are usually repeats but may differ in a detail not shown here. Equal values may be shown once. Records with an inconclusive call do not appear. A call without a number means that no potency is given here. The source holds several records for some structures; these can differ, active in one and inactive in another. Active and inactive are the calls of the source. Unless noted, calls follow the shape of the dose curve; as a rule, active = well fitted curve in the direction sought with a large enough effect in the repeat runs; inconclusive = weak or mixed curves; inactive = no such curve, though single readings can be large; an effect the other way counts as inactive or inconclusive.

Tests used:
[1] = Caspase-3/7 induction in HepG2 cells by small molecules, qHTS assay (AID 1346978); also: nearly all actives have a fitted effect of over 15% in size; also: potency is read from the fitted curve at half-maximal effect
Summary of the method: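 Wild-type HepG2 cells (2,000/well) were settled 5 h at 37 C, 5% CO2, then exposed to compounds in DMSO for 17 h. Caspase-3/7 activity was read by luminescence 30 min after adding Caspase-Glo 3/7 reagent at room temperature.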

[2] = Caspase-3/7 induction in CHO-K1 cells by small molecules, qHTS cell viability counter screen (AID 1346979); also: nearly all actives have a fitted effect of over 35% in size; also: potency is read from the fitted curve at half-maximal effect
Summary of the method: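 In the same wells as the caspase read, viability of compound-treated wild-type CHO-K1 cells was assessed using CellTiter-Fluor, added after 16hr at 37C and measured by fluorescence following 1hr further incubation.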

[3] = Caspase-3/7 induction in CHO-K1 cells by small molecules, qHTS assay (AID 1346980); also: nearly all actives have a fitted effect of over 15% in size
Summary of the method: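 Wild-type cells were seeded at 1,500 per well and settled 5 hr at 37 C, 5% CO2, then exposed to DMSO-dissolved compounds for 17 hr. Caspase-Glo 3/7 reagent was added, and luminescence was read after 30min at room temperature.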

[4] = target: Nuclear receptor subfamily 1 group I member 2 (Homo sapiens) (UniProt O75469); test: Human pregnane X receptor (PXR) small molecule agonists, qHTS assay (AID 1346982); also: nearly all actives have a fitted effect of over 35% in size; also: potency is read from the fitted curve at half-maximal effect
Sequence of Nuclear receptor subfamily 1 group I member 2 (Homo sapiens) (O75469 whole entry, looked up): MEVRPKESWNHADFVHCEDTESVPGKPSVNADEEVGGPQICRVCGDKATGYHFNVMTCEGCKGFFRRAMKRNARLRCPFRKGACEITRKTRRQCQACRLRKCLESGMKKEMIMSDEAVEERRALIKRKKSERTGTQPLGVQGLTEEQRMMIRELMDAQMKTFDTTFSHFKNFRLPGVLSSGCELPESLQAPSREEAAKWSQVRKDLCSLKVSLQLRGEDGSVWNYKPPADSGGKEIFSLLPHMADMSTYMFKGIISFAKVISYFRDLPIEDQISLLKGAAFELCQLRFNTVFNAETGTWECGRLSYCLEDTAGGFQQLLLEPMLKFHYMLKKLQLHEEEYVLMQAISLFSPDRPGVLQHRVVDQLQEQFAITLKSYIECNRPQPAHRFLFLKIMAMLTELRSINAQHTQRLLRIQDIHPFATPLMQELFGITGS
Summary of the method: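 We seeded PXR-Luc HepG2 cells in assay medium containing 5% charcoal-stripped FBS, added compounds 5 hr later, incubated 24 hr, and read luminescence with ONE-Glo reagent.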

[5] = target: Acetylcholinesterase (Homo sapiens) (UniProt P22303); test: Acetylcholinesterase (AChE) small molecule antagonists: colormetric cell-based qHTS assay (AID 1347395; calls by dose curve; also: nearly all actives have a fitted effect of over 30% in size)
Sequence of Acetylcholinesterase (Homo sapiens) (P22303 whole entry, looked up): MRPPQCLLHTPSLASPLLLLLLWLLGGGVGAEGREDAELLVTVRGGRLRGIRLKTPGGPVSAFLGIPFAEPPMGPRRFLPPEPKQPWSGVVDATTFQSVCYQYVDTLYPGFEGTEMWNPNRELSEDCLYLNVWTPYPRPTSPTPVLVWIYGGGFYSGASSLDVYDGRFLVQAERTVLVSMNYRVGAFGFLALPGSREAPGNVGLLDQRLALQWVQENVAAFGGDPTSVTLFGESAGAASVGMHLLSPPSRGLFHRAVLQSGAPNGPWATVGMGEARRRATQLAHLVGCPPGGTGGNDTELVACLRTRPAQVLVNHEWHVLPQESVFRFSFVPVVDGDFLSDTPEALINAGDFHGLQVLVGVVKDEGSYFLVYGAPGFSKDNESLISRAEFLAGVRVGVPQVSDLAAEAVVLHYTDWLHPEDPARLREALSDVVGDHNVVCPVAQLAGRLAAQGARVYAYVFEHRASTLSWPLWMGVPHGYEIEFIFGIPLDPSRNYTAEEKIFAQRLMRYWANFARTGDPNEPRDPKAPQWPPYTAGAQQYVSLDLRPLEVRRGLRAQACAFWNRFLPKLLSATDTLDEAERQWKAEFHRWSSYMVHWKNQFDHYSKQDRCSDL
Summary of the method: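 Endogenous AChE of human neuroblastoma SH-SY5Y cells was measured with an Ellman-type DTNB/acetylthiocholine mix. Compound pretreatment lasted 30 min at 37 C; substrate reaction ran 90 min at 37 C.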

[6] = target: Acetylcholinesterase (Homo sapiens) (UniProt P22303); test: Acetylcholinesterase (AChE) small molecule antagonists: enzyme-based qHTS assay (AID 1347397; calls by dose curve; also: nearly all actives have a fitted effect of over 55% in size); conditions: Potency: AChE enzyme activity inhibition
Summary of the method: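 Recombinant human AChE, dispensed at 50 mU/mL, was preincubated with Tox21 10K compounds or DMSO vehicle for 30 min at room temperature. DTNB plus acetylthiocholine was then added, and thiocholine was measured colorimetrically after a further 10 min.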

[7] = target: Acetylcholinesterase (Homo sapiens) (UniProt P22303); test: Acetylcholinesterase (AChE) small molecule antagonists: fluorescence cell-based qHTS assay (AID 1347398; calls by dose curve; also: nearly all actives have a fitted effect of over 50% in size); conditions: Potency: AChE activity
Summary of the method: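 Human SH-SY5Y cells were plated overnight at 37 C, exposed to compound for 30 min at 37 C, 5% CO2, then given acetylthiocholine plus Thiolite Green for 40 min at room temperature; thiocholine fluorescence (Ex/Em 490/520 nm) reports endogenous AChE activity.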

[8] = target: Acetylcholinesterase (Homo sapiens) (UniProt P22303); test: Acetylcholinesterase (AChE) small molecule antagonists: enzyme-based qHTS assay with human liver microsomes (AID 1347399; calls by dose curve; also: nearly all actives have a fitted effect of over 60% in size); conditions: Potency: qHTS inhibition
Summary of the method: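 Recombinant human AChE (50 mU/mL in the enzyme mix) and human liver microsomes (0.25 mg/mL final) were preincubated with compound and NADPH (0.25 mg/mL final) for 30 min at 37 C. Acetylthiocholine/DTNB was then added; thiocholine was read colorimetrically after 10 min at room temperature.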

[9] = target: Cytochrome P450 2D6 (Homo sapiens) (UniProt P10635); test: Cytochrome P450 Family 2 Subfamily D Member 6 (CYP2D6) small molecule antagonists: luciferase reporter qHTS assay (AID 1671196); also: nearly all actives have a fitted effect of over 50% in size; also: potency is read from the fitted curve at half-maximal effect
Sequence of Cytochrome P450 2D6 (Homo sapiens) (P10635 whole entry, looked up): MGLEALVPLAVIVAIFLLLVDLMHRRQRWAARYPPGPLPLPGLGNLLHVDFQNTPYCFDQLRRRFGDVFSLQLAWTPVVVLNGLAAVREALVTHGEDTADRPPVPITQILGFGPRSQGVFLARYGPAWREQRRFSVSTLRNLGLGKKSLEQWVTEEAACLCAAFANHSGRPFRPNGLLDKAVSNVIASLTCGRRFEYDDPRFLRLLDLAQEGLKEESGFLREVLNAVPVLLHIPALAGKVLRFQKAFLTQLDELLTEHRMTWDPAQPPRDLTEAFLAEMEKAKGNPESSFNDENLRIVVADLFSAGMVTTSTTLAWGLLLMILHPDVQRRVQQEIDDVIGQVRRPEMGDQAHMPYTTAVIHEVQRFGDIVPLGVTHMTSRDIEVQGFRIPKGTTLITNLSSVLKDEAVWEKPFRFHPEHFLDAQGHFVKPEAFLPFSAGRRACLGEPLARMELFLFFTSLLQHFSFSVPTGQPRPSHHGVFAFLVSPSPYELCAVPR
Summary of the method: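 Luminescence (RLU), read 20 min after detection reagent, indicated CYP2D6 conversion of proluciferin to luciferin during a 1 h NADPH-dependent reaction at room temperature.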

[10] = target: Cytochrome P450 2C19 (Homo sapiens) (UniProt P33261); test: Cytochrome P450 Family 2 Subfamily C Member 19 (CYP2C19) small molecule antagonists: luciferase reporter qHTS assay (AID 1671197); also: nearly all actives have a fitted effect of over 65% in size; also: potency is read from the fitted curve at half-maximal effect
Sequence of Cytochrome P450 2C19 (Homo sapiens) (P33261 whole entry, looked up): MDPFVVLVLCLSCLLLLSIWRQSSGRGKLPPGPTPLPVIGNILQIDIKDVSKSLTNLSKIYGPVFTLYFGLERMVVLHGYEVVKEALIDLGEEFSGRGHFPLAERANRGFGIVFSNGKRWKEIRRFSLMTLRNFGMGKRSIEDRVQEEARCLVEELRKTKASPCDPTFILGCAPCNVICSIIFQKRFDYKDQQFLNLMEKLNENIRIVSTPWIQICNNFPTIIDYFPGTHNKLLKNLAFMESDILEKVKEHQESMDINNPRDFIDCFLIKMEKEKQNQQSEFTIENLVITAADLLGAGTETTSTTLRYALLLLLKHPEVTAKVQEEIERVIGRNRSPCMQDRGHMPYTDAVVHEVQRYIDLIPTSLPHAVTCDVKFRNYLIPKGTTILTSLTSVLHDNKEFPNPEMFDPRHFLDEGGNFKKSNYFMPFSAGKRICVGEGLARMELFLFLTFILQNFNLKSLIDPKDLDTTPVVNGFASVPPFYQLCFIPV
Summary of the method: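 Light output is proportional to CYP2C19 activity: proluciferin substrate is converted to luciferin, then detected by a luciferin detection reagent that also stops the 1 h, 37C NADPH-driven reaction. Ketoconazole serves as positive control.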

[11] = target: Cytochrome P450 2C9 (Homo sapiens) (UniProt P11712); test: Cytochrome P450 Family 2 Subfamily C Member 9 (CYP2C9) small molecule antagonists: luciferase reporter qHTS assay (AID 1671198); also: nearly all actives have a fitted effect of over 50% in size; also: potency is read from the fitted curve at half-maximal effect
Sequence of Cytochrome P450 2C9 (Homo sapiens) (P11712 whole entry, looked up): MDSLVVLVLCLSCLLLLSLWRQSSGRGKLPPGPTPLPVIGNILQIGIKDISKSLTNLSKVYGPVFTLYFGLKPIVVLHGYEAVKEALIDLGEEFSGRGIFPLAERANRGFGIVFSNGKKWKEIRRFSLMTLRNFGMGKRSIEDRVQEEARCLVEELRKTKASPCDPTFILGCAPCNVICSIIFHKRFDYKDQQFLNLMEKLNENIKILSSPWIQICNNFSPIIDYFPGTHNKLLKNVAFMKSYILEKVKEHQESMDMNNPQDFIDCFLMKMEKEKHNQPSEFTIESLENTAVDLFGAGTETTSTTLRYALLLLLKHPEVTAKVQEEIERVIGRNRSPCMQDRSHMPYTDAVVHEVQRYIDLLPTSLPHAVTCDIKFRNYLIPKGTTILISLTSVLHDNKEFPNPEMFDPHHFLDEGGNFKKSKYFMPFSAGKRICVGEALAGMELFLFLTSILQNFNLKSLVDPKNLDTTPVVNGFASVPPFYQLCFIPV
Summary of the method: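 CYP2C9 activity was measured with a P450-Glo proluciferin substrate. Enzyme–substrate mix was held with compound for 10 min at room temperature, then NADPH regeneration solution was added for 1 h at 37C. Luciferin product was read as luminescence.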

[12] = target: Cytochrome P450 1A2 (Homo sapiens) (UniProt P05177); test: Cytochrome P450 Family 1 Subfamily A Member 2 (CYP1A2) small molecule antagonists: luciferase reporter qHTS assay (AID 1671199); also: nearly all actives have a fitted effect of over 50% in size; also: potency is read from the fitted curve at half-maximal effect
Sequence of Cytochrome P450 1A2 (Homo sapiens) (P05177 whole entry, looked up): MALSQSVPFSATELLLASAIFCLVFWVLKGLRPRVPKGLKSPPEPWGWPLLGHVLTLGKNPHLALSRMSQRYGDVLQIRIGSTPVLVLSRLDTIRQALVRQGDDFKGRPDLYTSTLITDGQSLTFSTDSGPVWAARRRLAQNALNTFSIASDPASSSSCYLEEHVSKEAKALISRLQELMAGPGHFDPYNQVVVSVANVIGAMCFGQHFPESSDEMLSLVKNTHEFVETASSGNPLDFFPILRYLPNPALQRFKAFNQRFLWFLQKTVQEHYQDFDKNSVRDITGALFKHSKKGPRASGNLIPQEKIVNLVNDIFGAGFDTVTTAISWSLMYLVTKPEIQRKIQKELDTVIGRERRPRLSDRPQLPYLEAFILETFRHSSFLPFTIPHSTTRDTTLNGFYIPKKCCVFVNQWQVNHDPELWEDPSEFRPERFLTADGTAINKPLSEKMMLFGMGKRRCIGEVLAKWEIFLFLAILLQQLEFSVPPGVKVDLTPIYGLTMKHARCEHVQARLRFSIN
Summary of the method: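 CYP1A2 turnover of a luminogenic substrate was quantified after 1 h with NADPH regeneration at room temperature. Furafylline served as positive control.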

[13] = target: Voltage-gated inwardly rectifying potassium channel KCNH2 (Homo sapiens) (UniProt Q12809); test: Human Ether-a-go-go-Related Gene (hERG) channel small molecule antagonists: fluorescence cell-based qHTS assay (AID 1671200); also: nearly all actives have a fitted effect of over 50% in size; also: potency is read from the fitted curve at half-maximal effect
Sequence of Voltage-gated inwardly rectifying potassium channel KCNH2 (Homo sapiens) (Q12809 whole entry, looked up): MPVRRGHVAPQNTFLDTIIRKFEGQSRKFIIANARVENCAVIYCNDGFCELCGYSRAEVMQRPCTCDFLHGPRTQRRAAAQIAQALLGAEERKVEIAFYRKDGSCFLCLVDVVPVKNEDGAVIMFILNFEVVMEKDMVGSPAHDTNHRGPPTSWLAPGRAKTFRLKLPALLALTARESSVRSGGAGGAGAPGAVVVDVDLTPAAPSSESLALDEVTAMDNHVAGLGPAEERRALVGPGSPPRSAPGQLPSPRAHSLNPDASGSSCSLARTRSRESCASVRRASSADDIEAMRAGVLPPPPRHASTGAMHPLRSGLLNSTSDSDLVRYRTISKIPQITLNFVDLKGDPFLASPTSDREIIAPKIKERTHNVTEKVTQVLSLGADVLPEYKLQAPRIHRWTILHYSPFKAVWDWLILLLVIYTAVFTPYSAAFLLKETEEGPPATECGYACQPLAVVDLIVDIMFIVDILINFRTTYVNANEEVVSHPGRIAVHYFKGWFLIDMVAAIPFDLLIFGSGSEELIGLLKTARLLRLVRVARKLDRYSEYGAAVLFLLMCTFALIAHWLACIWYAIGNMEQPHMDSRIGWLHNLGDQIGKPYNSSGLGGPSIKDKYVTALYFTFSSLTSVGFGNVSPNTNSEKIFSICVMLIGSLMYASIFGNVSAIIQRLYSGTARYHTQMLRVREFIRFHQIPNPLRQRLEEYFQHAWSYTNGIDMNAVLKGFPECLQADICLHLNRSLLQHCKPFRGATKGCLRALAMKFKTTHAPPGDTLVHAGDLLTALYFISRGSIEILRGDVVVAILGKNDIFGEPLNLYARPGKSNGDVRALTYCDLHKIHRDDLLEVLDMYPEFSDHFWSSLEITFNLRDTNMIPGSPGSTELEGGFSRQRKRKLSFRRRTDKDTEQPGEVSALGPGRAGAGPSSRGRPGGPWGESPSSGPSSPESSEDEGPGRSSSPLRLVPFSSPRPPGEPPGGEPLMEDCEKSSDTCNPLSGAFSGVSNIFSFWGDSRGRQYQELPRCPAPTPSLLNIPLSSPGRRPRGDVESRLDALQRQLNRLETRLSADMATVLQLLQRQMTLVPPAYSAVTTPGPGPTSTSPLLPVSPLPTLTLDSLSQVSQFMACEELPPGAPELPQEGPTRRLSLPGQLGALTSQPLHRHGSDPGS
Summary of the method: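 Quantitative HTS in hERG-U2OS cells: thallium entry through the channel reports activity, read as continuous 480/540 nm fluorescence over 2 min after stimulus addition.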

[14] = target: Cytochrome P450 3A4 (Homo sapiens) (UniProt P08684); test: Cytochrome P450 Family 3 Subfamily A Member 4 (CYP3A4) small molecule antagonists: luciferase reporter qHTS assay (AID 1671201)
Sequence of Cytochrome P450 3A4 (Homo sapiens) (P08684 whole entry, looked up): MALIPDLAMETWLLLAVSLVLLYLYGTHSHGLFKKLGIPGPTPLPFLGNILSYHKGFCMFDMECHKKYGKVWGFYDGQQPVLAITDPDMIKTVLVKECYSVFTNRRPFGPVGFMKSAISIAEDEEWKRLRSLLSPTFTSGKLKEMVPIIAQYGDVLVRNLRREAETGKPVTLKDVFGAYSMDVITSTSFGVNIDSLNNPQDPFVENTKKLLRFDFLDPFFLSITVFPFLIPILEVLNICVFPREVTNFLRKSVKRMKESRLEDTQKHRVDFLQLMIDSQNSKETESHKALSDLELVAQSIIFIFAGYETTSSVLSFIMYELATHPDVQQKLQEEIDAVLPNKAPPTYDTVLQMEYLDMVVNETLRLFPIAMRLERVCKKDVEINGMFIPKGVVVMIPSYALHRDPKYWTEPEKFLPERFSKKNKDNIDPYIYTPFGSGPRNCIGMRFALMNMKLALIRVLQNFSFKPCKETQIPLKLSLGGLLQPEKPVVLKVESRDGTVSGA
Summary of the method: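 Inhibition of CYP3A4 is measured as loss of light: the enzyme converts a proluciferin substrate to luciferin, detected luminescently. Reaction ran 1 h at room temperature with NADPH regeneration after a 10 min compound preincubation.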

[15] = target: Nuclear receptor subfamily 1 group I member 2 (Homo sapiens) (UniProt O75469); test: CYP3A4 induction through human pregnane X receptor (PXR) by small molecules, qHTS assay (AID 1346984); also: potency is read from the fitted curve at half-maximal effect; nearly all actives have a fitted effect of over 40% in size
Summary of the method: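 qHTS, concentration-response format: HepG2 DPX-2 line, PXR/CYP3A4-luc. Exposure 24 h, 37C. Substrate Luciferin-IPA 3uM final, 3 h. Detection One-Glo, 30 min RT.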

[16] = Caspase-3/7 induction in HepG2 cells by small molecules, qHTS cell viability counter screen (AID 1346981); also: nearly all actives have a fitted effect of over 30% in size; also: potency is read from the fitted curve at half-maximal effect
Summary of the method: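 Multiplexed with the caspase-3/7 assay: HepG2 cells, 16 hr compound treatment, CellTiter-Fluor viability detection by fluorescence.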

[17] = target: Nuclear receptor subfamily 1 group I member 2 (Rattus norvegicus) (UniProt Q9R1A7); test: Rat pregnane X receptor (rPXR) activation by small molecules, qHTS assay (AID 1346983); conditions: rPXR luciferase reporter cells, One-Glo luminescence, 24 h; stronger effect = higher value; also: nearly all actives have a fitted effect of over 20% in size
Summary of the method: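 Cell-based rPXR luciferase reporter assay, 2,000 cells per well, rested 5hr at 37 C before compound addition in DMSO, then 24 hr at 37 C. One-Glo reagent was added and luminescence read after 30 min at room temperature.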

[18] = target: Nuclear receptor subfamily 1 group I member 2 (Homo sapiens) (UniProt O75469); test: Human pregnane X receptor (PXR) activation by small molecules, qHTS assay (AID 1346985); also: nearly all actives have a fitted effect of over 40% in size
Summary of the method: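 DPX-2 cells (HepG2 co-transfected with a PXR response element and a CYP3A4-promoter luciferase construct) were seeded at 2,000 per well, rested 5 hr at 37C, then exposed to DMSO-dissolved compounds for 24 hr. Activation was read as luciferase luminescence.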

| SMILES | Potency [1] | Potency [2] | Potency [3] | Potency [4] | Potency [5] | Potency [6] | Potency [7] | Potency [8] | Potency [9] | Potency [10] | Potency [11] | Potency [12] | Potency [13] | Potency [14] | Potency [15] | Potency [16] | max activation [17] | outcome [18] |
| --- | --- | --- | --- | --- | --- | --- | --- | --- | --- | --- | --- | --- | --- | --- | --- | --- | --- | --- |
| CCOC(=O)c1ccccc1N | inactive | inactive | inactive | inactive | inactive | inactive | inactive | inactive | inactive | inactive | inactive | 28.1 µM (active) and 31.7 µM (active) | inactive | inactive | – | – | – | – |
| CC(C)Nc1ccc(Nc2ccccc2)cc1 | inactive | 24.2 µM (active) and 38.6 µM (active) | inactive | 4.31 µM (active) and 5.45 µM (active) | inactive | inactive | – | inactive | 8.91 µM (active) and 10 µM (active) | 3.16 µM (active) and 3.99 µM (active) | 501 nM (active) and 1.12 µM (active) | 35.5 µM (active) and 35.6 µM (active) | 24.4 µM (active) | – | 14.1 µM (active) | – | – | – |
| Clc1cccc(Cl)c1 | inactive | inactive | inactive | inactive | inactive | inactive | inactive | inactive | inactive | 62.8 µM (active) and inactive | inactive | – | inactive | inactive | – | – | – | – |
| [Cl-].[Cl-].[Cl-].[Fe+3] | inactive | inactive | inactive | – | – | – | – | – | – | – | – | – | inactive | – | – | inactive | – | – |
| Clc1ccc(C(Cl)(Cl)Cl)cc1 | inactive | inactive | inactive | inactive | inactive | inactive | inactive | inactive | inactive | inactive and 28.3 µM (active) | inactive | inactive | inactive | inactive | – | – | – | – |
| COc1ccc(CO)cc1 | inactive | inactive | inactive | – | – | – | – | – | – | – | – | – | inactive | – | – | – | – | – |
| CC(C)(c1ccccc1)c1ccc(O)c(C(C)(C)c2ccccc2)c1 | 42.9 µM (active) and 68.6 µM (active) | 30.4 µM (active) and 43.3 µM (active) | – | 1.92 µM (active) and 3.86 µM (active) | inactive | inactive | inactive | inactive | 25 µM (active) and 35.6 µM (active) | 5.59 µM (active) and 3.56 µM (active) | 3.96 µM (active) and 2.83 µM (active) | 35.3 µM (active) and 35.6 µM (active) | – | – | – | 54 µM (active) | – | – |
| Clc1ccccc1-c1nnc(-c2ccccc2Cl)nn1 | inactive | 54 µM (active) and inactive | – | 54 µM (active) and inactive | inactive | inactive | inactive | inactive | inactive | 31.4 µM (active) and 6.31 µM (active) | inactive | 5.59 µM (active) and 7.08 µM (active) | inactive | – | – | inactive | – | – |
| CC1(C)Cc2cccc(O)c2O1 | inactive | inactive | inactive | inactive | inactive | inactive | inactive | inactive | inactive | inactive | inactive | – | inactive | inactive | – | – | – | – |
| CCCCOCCOC(C)=O | inactive | inactive | – | inactive | inactive | inactive | inactive | inactive | inactive | 77.6 µM (active) and inactive | inactive | inactive | inactive | – | – | inactive | – | – |
| CC(C)COC(=O)c1ccccc1C(=O)OCC(C)C | inactive | inactive | inactive | inactive | inactive | inactive | inactive | inactive | inactive | 10 µM (active) and 11.2 µM (active) | 28.3 µM (active) and 11.2 µM (active) | 12.6 µM (active) and 8.94 µM (active) | – | inactive | – | – | – | – |
| C=C(C)C#N | inactive | inactive | inactive | inactive | inactive | inactive | inactive | inactive | inactive | inactive | inactive | inactive | inactive | – | – | – | – | – |
| c1ccc2c(c1)Nc1ccccc1S2 | inactive | 68.6 µM (active) and inactive | – | 27.3 µM (active) | inactive | inactive | inactive | inactive | inactive | 2.24 µM (active) and 8.71 µM (active) | inactive | 731 nM (active) and 645 nM (active) | inactive | – | 0.708 µM (active) | inactive | -0.408% (inactive) | inactive |
| O=NN1CCOCC1 | inactive | inactive | inactive | inactive | inactive | inactive | inactive | inactive | inactive | inactive | inactive | inactive | inactive | inactive | – | – | – | – |
